# Compound activity (PubChem BioAssay)
# mHTT-CaM PPI inh: inhibitors of human mutant huntingtin-calmodulin interaction; P42858; AlphaScreen His-mHTT/GST-CaM binding, luminescence; inhibition, % at 15 µM; 190,000 tested, 3.6% active; AID 1671202;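 also: 0% = both proteins with DMSO and 100% = one protein alone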
# Pf apPOL inh: Pf-apPOL DNA polymerase inhibition; inhibition, % at 10 µM; 210,000 tested, 0.25% active; Recombinant Pf-apPOL, molecular beacon fluorescence, 1.5 h
# Numbers without * were called inactive; . = no result given; ! = a repeat was not active. Hits are enriched below; roughly 3.6% of the tested compounds scored in any of these assays. Rule as the data show it: active = inhibition above about 50%; inactive = the rest.
SMILES,mHTT-CaM PPI inh,Pf apPOL inh
COc1ccc(C2=N/C(=C\c3ccccc3Cl)C(=O)O2)cc1,-7,-6
CC1C(=O)N2CCCc3cc(NC(=O)C(=O)NCCc4c[nH]c5ccccc45)cc1c32 (stereo not drawn),76*,-8
CCOc1ccc(-n2nc(C(=O)Nc3ccc(F)cc3Cl)c3ccccc3c2=O)cc1,-9,1
Cc1nnc(NC(=O)CSc2nnc(-c3ccco3)c(-c3ccco3)n2)s1,67*,-1
CC(C)CCNC(=O)c1c[nH]c2ccc(S(=O)(=O)NC3CCCCNC3=O)cc2c1=O (stereo not drawn),15,-3
COc1cccc(-c2[nH]ncc2CN2CCCC2c2cc(C(C)C)on2)c1 (stereo not drawn),-6,-2
CN1CCN(CC(O)COc2ccc(C34CC5CC(CC(C5)C3)C4)cc2)CC1 (stereo not drawn),96*,6
O=C(NCCc1cccs1)C1CCc2nc(N3CCCC3)ncc2C1 (stereo not drawn),9,-1
COc1ccc(OC)c(-c2cc(C(=O)NCC#CCN3CCc4ccccc4C3)[nH]n2)c1,53*,2
CCOc1ccc2c(c1)OC(=Cc1ccc(O)cc1)C2=O,20,-4
CCCC1=NN(c2ccccc2)C(=O)/C1=C/c1cc(OC)c(OC)cc1Cl,5,-4
CCOc1ccc(C(=O)Nc2c3c(nn2-c2ccc(F)cc2)CSC3)cc1OCC,-1,-2
CCCc1nc2cccnc2n1C1CCN(C(=O)CCc2ccc(OC)cc2)C1 (stereo not drawn),11,-5
O=C(c1cccs1)N1CCCC(c2ccnc(Nc3ccc(F)cc3)n2)C1 (stereo not drawn),21,-3
COc1ccc(OC)c(CN2CCc3nc(Nc4ccccc4OC)ncc3C2)c1,56*,-5
Cc1ccc(N=C2NC(=O)/C(=C/c3ccco3)S2)cc1,69*,-3
COc1ccc(C2CC(c3cccc(Br)c3)Nc3ncnn32)c(OC)c1OC (stereo not drawn),60*,-4
CC1CC(N(C(=O)c2ccccc2Cl)c2ccccc2)c2ccccc2N1 (stereo not drawn),98*,-3
CC(=O)N(C1=C(N2CCOCC2)C(=O)c2ccccc2C1=O)c1ccc(C(=O)O)cc1,18,-12
Cn1c(=O)c(N2CCN(C(=O)C3CCCO3)CC2)nc2ccccc21 (stereo not drawn),-12,-5
COc1ccc(Cl)cc1C(=O)N1CCN(c2ccccc2F)CC1,-1,-11
CC(=O)N1CCC(n2c(C)nc(C(=O)NCc3ccc(N4CCCCC4)cc3)c2C)CC1,37,-8
CC(C)OCCCNc1nc(-c2ccc(Cl)cc2)nc2ccccc12,-28,-8
Cc1nc2c(ccc3nc(NC(=O)c4ccc5c(c4)OCCO5)sc32)s1,69*,1
COc1ccccc1OCC(=O)NCc1ccccn1,15,-8
SMILES,mHTT-CaM PPI inh,Pf apPOL inh
Cc1ccc2nc(/C(C#N)=C/c3cccc(O)c3)[nH]c2c1,70*,-4
Cc1cccc(N2COc3ccc(Cl)cc3C2)c1C,96*,0
CC(C)CCOC(=O)CCSc1n[nH]c(=O)[nH]c1=O,-9,.
O=C1CCC(=O)N1c1ccc(S(=O)(=O)NCc2ccccn2)cc1,-10,0
CC(=O)Nc1nonc1N1C(=N)S/C(=C\c2ccc(-c3ccc(F)c(Cl)c3)o2)C1=O,26,1
COc1cc(CN2CCN(c3ccc([N+](=O)[O-])cc3)CC2)cc(I)c1O,42,-7
COc1ccc(C)cc1NC(=O)C1c2cc(OC)c(OC)cc2C(=O)N2CCc3ccccc3C12 (stereo not drawn),57*,-8
CCC(=O)N1c2ccc(S(=O)(=O)NCCCOC)cc2CC1C (stereo not drawn),0,-2
O=C(Cn1cnc2c(oc3ccccc32)c1=O)Nc1cc(F)ccc1F,-1,-3
N#CC1=C(N)Oc2n[nH]c(-c3cccs3)c2C1c1ccc([N+](=O)[O-])s1 (stereo not drawn),55*,-1
CC1=NN(c2ccccc2)C(=O)/C1=C/c1ccc([N+](=O)[O-])cc1,33,-3
O=C(Nc1ncn[nH]1)c1cccc(Br)c1,7,1
O=C(c1ccnc(-c2cccs2)c1)N1CCCCCC1,-4,-8
Oc1c(C=NC2CCCCC2)[nH]c2ccc(Br)c(Cl)c12,76*,9
COc1cccc(/C=C2\C(=O)NN(c3cccc(C(F)(F)F)c3)C2=O)c1,85*,-2
COc1ccc(C2CC(c3ccc(F)cc3)=NN2C(=O)CN2CCOCC2)cc1 (stereo not drawn),64*,-4
COc1ccc(C2C(C(=O)c3ccco3)=C(O)C(=O)N2c2nnc(C)s2)cc1OC (stereo not drawn),1,-4
O=S(=O)(NCC1CCCO1)c1ccc(N2CCOCC2)nc1 (stereo not drawn),.,-12
Cn1nc(C(=O)NCc2ccc(Cl)cc2)c2c1CCN(C(=O)c1ccc(F)cc1)C2,-10,4
Cc1cccnc1NC(=O)c1c(O)c2cccc3c2n(c1=O)CCC3,10,-2
CCCNC(=O)C1CC(c2ccc(C)cc2)=NO1 (stereo not drawn),-3,-4
CCN(CC)S(=O)(=O)c1ccc(-c2csc(=Nc3ccc(C)cc3)n2C)cc1,-1,-9
Cc1ccc(CNC(=O)C2(C)CCCN(C(=O)NCc3ccccc3)C2)cc1 (stereo not drawn),-6,2
COCCCNC(=O)C1CCN(c2ncccc2-c2nc(-c3cccc(F)c3)no2)CC1,-4,-4
Cc1c(Cl)cccc1NS(=O)(=O)c1ccc(NC(=O)Cc2ccccc2)cc1,1,-7
SMILES,mHTT-CaM PPI inh,Pf apPOL inh
O=C(CNC1=NCCC1)c1ccc(Br)cc1,0,1
COc1ccc(Cl)cc1C(=O)N1CCc2c(nc3cc(-c4ccccc4)[nH]n3c2=O)C1,41,-6
N#CC1=C(N)Oc2n[nH]c(-c3ccc(Cl)c(Cl)c3)c2C1c1ccc(O)cc1 (stereo not drawn),100*,-4
CCC(C)NC(=O)N1CCC(N2CCN(Cc3ccc(F)cc3)C2=O)CC1 (stereo not drawn),-1,-2
Cc1ccc(C(=O)N2N=C(c3ccc(Br)cc3)CC2c2ccco2)cc1 (stereo not drawn),78*,-3
O=C1/C(=C/N(C(=O)c2ccco2)c2ccc([N+](=O)[O-])cc2)Sc2ccccc21,19,32
COC(=O)Nc1ccc(S(=O)(=O)NC(C)=O)cc1,3,0
N=C1S/C(=C\c2ccccc2)C(=O)N1c1ccc(F)cc1,0,2
CNC(=O)N1CCCC(c2cccc(C(=O)NCc3ccc(C(F)(F)F)cc3)c2)C1 (stereo not drawn),64*,-7
CS(=O)(=O)N1CCN(c2ccc([N+](=O)[O-])c3ncccc23)CC1,2,6
CSc1nnc2c(n1)OC(c1ccc(Br)s1)Nc1ccccc1-2 (stereo not drawn),57*,-3
CC1(C)OC2OC(C(=O)NCc3nc4ccccc4n3Cc3ccccc3)C3OC(C)(C)OC3C2O1 (stereo not drawn),0,-11
Cc1ccc(C(=O)NCCC2CCN(C(=O)c3ccccc3)CC2)cc1,13,-4
O=C(c1ccc(OCC2CCCN(C(=O)c3ccoc3)C2)cc1)N1CCCC1 (stereo not drawn),5,-4
O=C1CCN(CCc2ccccc2)CCN1[C@H](CSc1ccc(Br)cc1)Cc1ccccc1,75*!,-3
N#CC1=C(N)N(c2ncn[nH]2)C2=C(C(=O)CCC2)C1c1ccccc1Cl (stereo not drawn),1,-4
Cc1cc(C)c(S(=O)(=O)N=C2C=CC(=O)C=C2)c(C)c1,39,-4
O=C(c1ccc(F)cc1)N1CCC(CCNS(=O)(=O)c2cccc(Cl)c2)CC1,47,-2
COc1ccc(CC(=O)NC2C3CC4CC(C3)CC2C4)cc1OC (stereo not drawn),5,-3
CC(C)(C)NC(=O)C1CC(=O)N(c2cccc(F)c2)C1 (stereo not drawn),-7,-7
CC(=O)NC(c1ccccc1Cl)c1cc([N+](=O)[O-])c2cccnc2c1O (stereo not drawn),100*,1
